The campaign covered roughly 1,300 compounds. About 380 (29%) were called active. About 37% were inconclusive and are not listed. Calls follow the shape of the dose curve; as a rule, active = well fitted inhibition curve with a large enough effect; inconclusive = small, poorly fitted or top-dose-only effect; inactive = flat fitted curve, though single readings scatter. Some of the results follow.
The compounds below were run against Thyrotropin receptor (Homo sapiens) (UniProt P16473) (assay: qHTS for antagonists of the Thyroid Stimulation Hormone Receptor: Hit Validation in Primary Screen). Details: TSHR-expressing cells, cAMP antagonist mode; series mostly up to 58 µM.
Sequence of Thyrotropin receptor (Homo sapiens) (P16473 whole entry, looked up): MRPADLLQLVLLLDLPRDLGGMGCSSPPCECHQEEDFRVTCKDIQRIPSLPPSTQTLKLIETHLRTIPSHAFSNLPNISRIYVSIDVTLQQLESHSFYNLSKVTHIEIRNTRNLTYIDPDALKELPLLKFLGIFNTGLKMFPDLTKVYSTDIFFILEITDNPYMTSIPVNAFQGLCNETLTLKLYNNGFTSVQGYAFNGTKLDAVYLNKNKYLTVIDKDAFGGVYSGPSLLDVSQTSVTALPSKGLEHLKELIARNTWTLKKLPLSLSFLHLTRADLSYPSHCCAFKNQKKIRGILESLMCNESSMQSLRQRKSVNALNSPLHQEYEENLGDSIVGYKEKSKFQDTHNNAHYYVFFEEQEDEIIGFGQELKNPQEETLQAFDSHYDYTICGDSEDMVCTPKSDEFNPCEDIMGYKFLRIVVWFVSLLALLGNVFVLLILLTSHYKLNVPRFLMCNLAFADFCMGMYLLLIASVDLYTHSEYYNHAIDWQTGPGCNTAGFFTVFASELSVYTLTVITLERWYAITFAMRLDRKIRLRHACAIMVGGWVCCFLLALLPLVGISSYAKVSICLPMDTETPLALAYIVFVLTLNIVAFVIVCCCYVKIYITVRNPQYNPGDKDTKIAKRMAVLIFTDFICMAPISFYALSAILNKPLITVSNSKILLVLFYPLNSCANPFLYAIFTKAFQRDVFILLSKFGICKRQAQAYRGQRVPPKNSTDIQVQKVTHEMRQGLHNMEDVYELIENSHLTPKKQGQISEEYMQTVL
Text: The thyroid-stimulating hormone receptor (TSHR) is a member of the 7 trans-membrane-spanning receptor (7TMR) family of cell surface receptors. TSHR-mediated hyperthyroidism is important in thyroid pathology. The development of small molecule antagonists of TSHR may lead to therapeutic approaches for TSHR-mediated hyperthyroidism caused by constitutively activating mutations or stimulating auto-antibodies associated with Graves' disease. Graves' disease is the leading cause of hyperthyroidism and is caused by autoantibodies that stimulate TSHR (TsAbs) causing thyroid growth and unregulated overproduction of thyroid hormones and existing treatments have liabilities (agranulocytosis). In addition, TSHRs are known to be expressed in multiple extrathyroidal tissues including bone, brain, kidney, testis, fat and cells of the immune system but the role of the TSHR in these tissues is not clear. Therefore, TSHR antagonists/inverse agonists could be used as probes of extrathyroidal TSHR function. Finally, TSHR inverse agonists, which are a subclass of antagonists that inhibit agonist-independent (or basal or constitutive) TSHR signaling, could be used to inhibit TSH-independent signaling in patients with recurrent or metastatic thyroid cancer who are receiving thyroid hormone to suppress TSH.
In collaboration between scientist from the NCGC and the NIDDK, a miniaturized HTRF high-throughput screen was developed. It's a cell based assay, where an anti cAMP antibody contains a fluorescent cryptate tag (excitation 337 nm; emission 620 nm) and the acceptor is cAMP-d2 (excitation 620 nm; emission 665 nm). When antibody and cAMP-d2 interact and are excited by a 337 nm light, a FRET occurs resulting in emission at 665 nm. The assay is competition between cAMP-d2 and cAMP (from the cell lysate). The homogeneous protocol allows for one step dispense after stimulation that is automation friendly. This is a hit validation assay using the primary screen format.
NIH Chemical Genomics Center [NCGC]
NIH Molecular Libraries Probe Centers Network [MLPCN]
Assay Provider: Marvin Gershengorn, NIDDK
1. 3ul of 200 TSHR freshly harvested cells/well are dispensed into a 1536 TC-treated white solid bottom plate.
2. Through pintool addition, 23nl of compounds and control in 100% DMSO are added to the plate.
3. Then 1ul of EC80 TSH (4nM final) is added to the plate.
4. Assay is incubated at 37 deg C for 2 hours.
5. 2ul of cAMP antibody diluted 1:20 in lysis buffer is added.
6. Immediately following, 2ul of d2 diluted 1:20 in HBSS is added seperately.
7. The assay is incubated for 30 minutes at ambient room temperature.
8. The result is obtained by using a ViewLux read-out with HTRF settings.
Also: nearly all actives have a fitted effect of over 80% in size.
Potency is read from the fitted curve at half-maximal effect.

| SMILES | Potency |
| --- | --- |
| COC(=O)CN(c1ccc(C)cc1)S(=O)(=O)c1ccc2c(c1)n(C)c(=O)c(=O)n2C | inactive |
| Cn1cc(Cl)c(C(=O)N/N=C/c2ccc3c4c(cccc24)CC3)n1 | inactive |
| CCCCCC/C(C)=C1/SC(=S)NC1=O | 30.1 µM (active) |
| Cc1cc(/C=C2\Sc3ccccc3N2C)cc(C)[n+]1CC1CCCO1 (stereo unspecified) | 30.1 µM (active) |
| Cc1cccc(NC(=S)NCC(C)CSc2ccc(Cl)cc2)c1 (stereo unspecified) | 30.1 µM (active) |
| CCCCn1c(-c2csc3c2CCCC3)n[nH]c1=S | 30.1 µM (active) |
| Cc1ccc(C)c(N2CCN(S(=O)(=O)c3ccc4c(c3)CC(C)N4C(=O)C3CC3)CC2)c1 (stereo unspecified) | inactive |
| Cc1ncsc1CCOC(=O)C1C2CC3CC(C2)CC1C3 (stereo unspecified) | 30.1 µM (active) |
| O=C1c2cccnc2C(=O)N1Cc1ccc(S(=O)(=O)N2CCN(c3ccc(Cl)cc3)CC2)cc1 | inactive |
| Cc1nc2ccccc2n1CC(=O)N/N=C\C=C\c1ccccc1 | inactive |
| COc1ccc(OC)c2c1C(=O)C(Cl)=C(Cl)C2=O | 33.8 µM (active) |
| CCCCc1c(C)nc2nc(SCc3ccc(Cl)cc3)[nH]n2c1=O | 21.3 µM (active) |
| CC(=O)c1c(O)cc(O)c(C(C)=O)c1O | 30.1 µM (active) |
| COc1ccc(S(=O)(=O)Nc2ccccc2C(=O)Nc2nc(-c3ccc(F)cc3)cs2)cc1OC | 3.38 µM (active) |
| Cc1cc(=O)oc2ccc(OCc3ccccc3)cc12 | inactive |
| CC(=O)c1cccc(NC(=O)CCCSc2ccccc2)c1 | inactive |
| O=[N+]([O-])c1c(Nc2cccc(O)c2)cc(Cl)c2nonc12 | 10.7 µM (active) |
| CC(C)C(c1nnnn1Cc1ccco1)N1CCN(c2nc3ccccc3s2)CC1 (stereo unspecified) | 30.1 µM (active) |
| CCN(CC)c1ccc(C(=O)OCC(=O)N2CCCC2)cc1 | inactive |
| Cc1ccc(C(=O)Nc2ccc(Br)c(C(F)(F)F)c2)cc1 | 23.9 µM (active) |
| COc1cccc(CN(C)C(=O)CNC(=O)c2ccc(-c3ccccc3)cc2)c1OC | 26.9 µM (active) |
| Cc1ccc(S(=O)(=O)NC(=O)Nc2ccc(N(C)C)cc2)cc1 | 30.1 µM (active) |
| Cc1sc2ncnc(N3CCN(CCOc4ccc(Cl)cc4)CC3)c2c1C | 19 µM (active) |
| O=C(NCCc1ccccc1)c1cccnc1N1CCCCCC1 | inactive |
| CCN(CC)C(=O)Cn1c(=O)n(-c2ccccc2)c(=O)c2sccc21 | inactive |
| CCc1ccc(NS(=O)(=O)c2cc3[nH]c(=O)c(=O)[nH]c3cc2C)cc1 | inactive |
